Experimental data as given in PubChem BioAssay (EPA / NIEHS).
Records with an inconclusive call do not appear. Calls of active or inactive are those of the source. How the source made its calls: active means hit-call score of the fitted dose curve at least 0.9, where 1 is the maximum; inconclusive means response in the unintended direction; inactive means score below 0.9.

How the values were obtained:
[1] = TOX21_p53_BLA_p2_viability: Viability Assessment in the Tox21 HCT-116 p53 Agonism Beta-lactamase Assay, Phase 2 (AID 2283591);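 further: compound exposure lasted 16 h at 37 °C; actives lower the ATP signal meaning cytotoxicity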
Procedure, shortened: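 HCT116 p53-bla cells, 4000/well, dosed after 5 h plating (217-fold dilution of DMSO stocks) and incubated 16 h at 37C. Viability taken as cellular ATP by CellTiter-Glo luminescence after 30 min RT; signal loss marks cytotoxicity.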

[2] = molecular target: Cellular tumor antigen p53 (Homo sapiens) (UniProt P04637); assay: TOX21_p53_BLA_p2_ratio: Tox21 HCT-116 p53 Agonism Beta-lactamase Assay, Ratio, Phase 2 (AID 2283592)
Chain of Cellular tumor antigen p53 (Homo sapiens) (P04637 whole entry, looked up): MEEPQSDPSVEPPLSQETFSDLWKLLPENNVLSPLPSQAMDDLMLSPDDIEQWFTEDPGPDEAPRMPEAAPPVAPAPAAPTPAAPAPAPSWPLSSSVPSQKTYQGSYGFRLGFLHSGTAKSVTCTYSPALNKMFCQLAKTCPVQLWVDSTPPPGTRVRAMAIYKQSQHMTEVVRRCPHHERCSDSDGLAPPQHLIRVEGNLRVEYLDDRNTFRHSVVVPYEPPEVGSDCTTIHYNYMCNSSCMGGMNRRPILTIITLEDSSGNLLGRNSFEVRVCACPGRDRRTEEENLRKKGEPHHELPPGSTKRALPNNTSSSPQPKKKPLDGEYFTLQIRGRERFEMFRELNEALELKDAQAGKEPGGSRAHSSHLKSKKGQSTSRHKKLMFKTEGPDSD
Procedure, shortened: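 Gain-of-signal p53 agonism was scored from the beta-lactamase FRET ratio (460/530 nm, 405 nm excitation) in HCT116 cells treated 16 h at 37C, 5% CO2, with DMSO serving as negative control and baseline.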

[3] = TOX21_p53_BLA_p3_viability: Viability Assessment in the Tox21 HCT-116 p53 Agonism Beta-lactamase Assay, Phase 3 (AID 2283593);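 further: cells exposed to compound for 16 h before reading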
Procedure, shortened: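 HCT116 cells, 4000/well, dosed 5 h after plating by pin transfer (217-fold dilution from DMSO stock) and incubated 16 h at 37C, 5% CO2. Viability read as ATP luminescence with CellTiter-Glo after 30 min at room temperature.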

[4] = molecular target: Cellular tumor antigen p53 (Homo sapiens) (UniProt P04637); assay: TOX21_p53_BLA_p3_ratio: Tox21 HCT-116 p53 Agonism Beta-lactamase Assay, Ratio, Phase 3 (AID 2283596)
Procedure, shortened: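 HCT116 p53-bla cells (4000/well) given compound in DMSO (217-fold dilution) after 5 h, incubated 16 h at 37C. CCF4-AM substrate 2 h at room temperature; 460/530 nm emission ratio, gain fitted against DMSO.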

[5] = TOX21_p53_BLA_p4_viability: Viability Assessment in the Tox21 HCT-116 p53 Agonism Beta-lactamase Assay, Phase 4 (AID 2283597);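 further: hits lower the luminescence signal meaning cytotoxicity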
Procedure, shortened: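 Following a 16 h exposure at 37C, the treated HCT116 wells were first read for the FRET ratio. They were then lysed with CellTiter-Glo, and ATP luminescence was recorded after 30 min at room temperature.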

[6] = molecular target: Cellular tumor antigen p53 (Homo sapiens) (UniProt P04637); assay: TOX21_p53_BLA_p5_ratio: Tox21 HCT-116 p53 Agonism Beta-lactamase Assay, Ratio, Phase 5 (AID 2283599)
Procedure, shortened: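 HCT-116 p53-bla cells (4000/well) plated 5 h, dosed with compound (217-fold DMSO dilution) for 16 h at 37 C; CCF4-AM substrate 2 h at room temperature. Activity is the 460/530 nm emission ratio (405 nm excitation), fitted in gain-of-signal direction versus DMSO.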

[7] = TOX21_p53_BLA_p5_viability: Viability Assessment in the Tox21 HCT-116 p53 Agonism Beta-lactamase Assay, Phase 5 (AID 2283600)
Procedure, shortened: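 After the 460/530 nm beta-lactamase measurement, the wells received an ATP-detection luciferase reagent; signal was read 30 min later at RT. Compound treatment lasted 16 h on cells pre-incubated 5 h post-seeding.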

[8] = molecular target: Cellular tumor antigen p53 (Homo sapiens) (UniProt P04637); assay: TOX21_p53_BLA_p4_ratio: Tox21 HCT-116 p53 Agonism Beta-lactamase Assay, Ratio, Phase 4 (AID 2283601)
Procedure, shortened: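 HCT-116 p53 beta-lactamase reporter cells (4000/well) preincubated 5 h, then compound (217-fold dilution of DMSO stock) for 16 h at 37C. CCF4-AM substrate added 2 h at room temperature; 460/530 nm emission ratio fitted upward versus DMSO.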

Measured: AC50

N=C(N)c1ccc(OCCCOc2ccc(C(=N)N)cc2Br)c(Br)c1
inactive: [1] | [2] | [3] | [4] | [5] | [6] | [7] | [8]

O=C(Oc1cccc2cccnc12)c1ccccc1
inactive: [1] | [2] | [3] | [4] | [5] | [6] | [7] | [8]

COc1cc2c(cc1OC)-c1cc(=Nc3c(C)cc(C)cc3C)n(C)c(=O)n1CC2
active: [1] 39 µM | [2] 35.6 µM | [3] 33.4 µM | [4] 36.7 µM | [5] 36 µM | [6] 41.3 µM | [7] 32.7 µM | [8] 36.6 µM

CC[C@@H]([C@H](C)O)n1ncn(-c2ccc(N3CCN(c4ccc(OC[C@@H]5CO[C@@](Cn6cncn6)(c6ccc(F)cc6F)C5)cc4)CC3)cc2)c1=O
active: [5] 18.1 µM
inactive: [1] | [2] | [3] | [4] | [6] | [7] | [8]

Cn1c(O)c(N=NC(N)=S)c2ccccc21
inactive: [1] | [2] | [3] | [4] | [5] | [6] | [7] | [8]

CC[C@@H](C(=O)[C@@H](C)[C@@H](O)[C@H](C)CCc1ccc(C)c(O)c1C(=O)O)[C@H]1O[C@](CC)([C@H]2CC[C@](O)(CC)[C@H](C)O2)C[C@@H]1C
active: [1] 23 µM | [2] 17.2 µM | [3] 23 µM | [4] 30.3 µM | [5] 31.1 µM | [6] 36.2 µM | [7] 31.4 µM | [8] 14.6 µM

C[C@@H]1CCC2[C@@H](C)[C@@H](O)O[C@@H]3O[C@@]4(C)CC[C@@H]1[C@@]23OO4 (stereo partly drawn)
inactive: [1] | [2] | [3] | [4] | [5] | [6] | [7] | [8]

CCCCCCCC[P+](CCCCCCCC)(CCCCCCCC)CCCCCCCC
active: [1] 15.8 µM | [2] 29.2 µM | [3] 13.3 µM | [4] 13.4 µM | [5] 21.6 µM | [6] 13.2 µM | [7] 13.6 µM | [8] 31.7 µM

CCCOc1ccc(C(=O)OCCN(CC)CC)cc1N
inactive: [1] | [2] | [3] | [4] | [5] | [6] | [7] | [8]

O=C(O)c1ccccc1[N+](=O)[O-]
active: [2] 73.7 µM | [6] 86.4 µM
inactive: [1] | [3] | [4] | [5] | [7] | [8]

O=C(Nc1ccc(Oc2ccc(Cl)cc2)c(Cl)c1)c1cc(I)cc(I)c1O
inactive: [7]
active: [1] 4.23 µM | [2] 4.05 µM | [3] 2.64 µM | [4] 3.93 µM | [5] 2.3 µM | [6] 10.2 µM | [8] 8.12 µM

Nc1ccc(N)c2ccccc12
inactive: [4]
active: [1] 46 µM | [2] 16.5 µM | [3] 3.49 µM | [5] 46 µM | [6] 86 µM | [7] 46 µM | [8] 13.5 µM

Cc1cc(O)c(C(C)(C)C)cc1Sc1cc(C(C)(C)C)c(O)cc1C
active: [1] 13.2 µM | [2] 37.9 µM | [3] 20 µM | [4] 33.4 µM | [5] 14.3 µM | [6] 40.9 µM | [7] 18.1 µM | [8] 31.5 µM

Cc1cc2nc(N)sc2cc1C
inactive: [1] | [2] | [3] | [4] | [5] | [6] | [7] | [8]

CCOC(=O)COc1ccc2c(=O)cc(-c3ccccc3)oc2c1
inactive: [1] | [2] | [3] | [4] | [5] | [6] | [7] | [8]

CCCCCCCCCCCCCCCCCC(=O)OC[C@@H](O)[C@H]1OC[C@H](O)[C@H]1O
inactive: [1] | [2] | [3] | [4] | [5] | [6] | [7] | [8]

COCC1=C(C(=O)OC(C)OC(=O)OC(C)C)N2C(=O)[C@@H](NC(=O)/C(=N\OC)c3csc(N)n3)[C@H]2SC1 (stereo partly drawn)
inactive: [1] | [2] | [3] | [4] | [5] | [6] | [7] | [8]

COc1cc2c(cc1OC)C(=O)C(CC1CCN(Cc3ccccc3)CC1)C2 (stereo not drawn)
inactive: [1] | [2] | [3] | [4] | [5] | [6] | [7] | [8]

CC1=C(/C=C/C(C)=C/C=C/C(C)=C/C=O)C(C)(C)CCC1
active: [1] 28.7 µM | [3] 36.6 µM | [4] 66.6 µM | [5] 67 µM | [6] 49.1 µM | [7] 34.9 µM | [8] 85.6 µM
inactive: [2]

CO[C@H]1/C=C/O[C@@]2(C)Oc3c(C)c(O)c4c(O)c(cc(O)c4c3C2=O)NC(=O)/C(C)=C\C=C\[C@H](C)[C@H](O)[C@@H](C)[C@@H](O)[C@@H](C)[C@H](OC(C)=O)[C@@H]1C
inactive: [1] | [2] | [3] | [4] | [5] | [6] | [7] | [8]

Cc1ccc2c(Cl)cc(Cl)c(O)c2n1
inactive: [2] | [4] | [7]
active: [1] 7.81 µM | [3] 12.2 µM | [5] 13.7 µM | [6] 25.9 µM | [8] 33.1 µM

CCOC(=O)Nc1ccc(NCc2ccc(F)cc2)nc1N
inactive: [1] | [2] | [3] | [4] | [5] | [6] | [7] | [8]

C[C@@H](O[C@H]1OCCN(Cc2n[nH]c(=O)[nH]2)[C@H]1c1ccc(F)cc1)c1cc(C(F)(F)F)cc(C(F)(F)F)c1
active: [1] 31.3 µM | [3] 33.4 µM | [5] 29.1 µM | [6] 34.2 µM | [7] 37.5 µM | [8] 35.1 µM
inactive: [2] | [4]

C#C[C@]1(OC(C)=O)CC[C@H]2[C@@H]3CCC4=C/C(=N/O)CC[C@@H]4[C@H]3CC[C@@]21CC
active: [1] 37.2 µM | [2] 40.4 µM | [3] 38.7 µM | [4] 42.8 µM | [5] 38.2 µM | [6] 40.6 µM | [7] 37.1 µM | [8] 39.5 µM

O=C(O)Cc1cn(-c2ccccc2)nc1-c1ccc(Cl)cc1
inactive: [1] | [2] | [3] | [4] | [5] | [6] | [7] | [8]

CC12CCC(C[N+](C)(CCC[N+](C)(C)C)C1)C2(C)C (stereo not drawn)
inactive: [1] | [2] | [3] | [4] | [5] | [6] | [7] | [8]

COc1ccccc1/C=C/C=O
inactive: [1] | [2] | [3] | [4] | [5] | [6] | [7] | [8]

OCC(O)[C@@H](O)[C@H](O)[C@H](O)CO[C@H]1O[C@H](CO)[C@@H](O)[C@H](O)[C@H]1O (stereo partly drawn)
inactive: [1] | [2] | [3] | [4] | [5] | [6] | [7] | [8]

C[N+]1(CC2COC(c3ccccc3)(C3CCCCC3)O2)CCCCC1 (stereo not drawn)
inactive: [1] | [2] | [3] | [4] | [5] | [6] | [7] | [8]

O=C(O)c1cc(=O)c2c3nc4ccccc4oc-3cc(=O)c2[nH]1
inactive: [1] | [2] | [3] | [4] | [5] | [6] | [7] | [8]

COc1cc2c(N3CCN(C(=O)Nc4ccc(OC(C)C)cc4)CC3)ncnc2cc1OCCCN1CCCCC1
active: [2] 35.5 µM | [4] 36.9 µM | [6] 34.7 µM | [8] 25.2 µM
inactive: [1] | [3] | [5] | [7]

CN1CCN(CCCN2c3ccccc3Sc3ccc(C(F)(F)F)cc32)CC1
inactive: [2] | [3] | [4] | [6] | [7]
active: [1] 36.4 µM | [5] 33.9 µM | [8] 43.1 µM

OC[C@]1(O)OC[C@@H](O)[C@H](O)[C@@H]1O
inactive: [1] | [2] | [3] | [4] | [5] | [6] | [7] | [8]

CC(C)COC(=O)COc1cc(Cl)c(Cl)cc1Cl
inactive: [1] | [2] | [3] | [4] | [5] | [6] | [7] | [8]

O=C(O)CCC(=O)C(=O)O
inactive: [1] | [2] | [3] | [4] | [5] | [6] | [7] | [8]

CN1CCN(c2cc3c(nn2)Oc2ccccc2N3C)CC1
inactive: [1] | [2] | [3] | [4] | [5] | [6] | [7] | [8]
